# Data from PMC7862700, “An all-to-all approach to the identification of sequence-specific readers for epigenetic DNA modifications on cytosine”.
# Columns and labels:
# Experiment in all cases: DAPPL (digital affinity profiling via proximity ligation, sequencing); 10 mM Tris-HCl pH 7.5, 50 mM NaCl, 1 mM DTT, 4% glycerol, room temperature, 30 min; GST-TFs on glutathione beads, 16-mer random dsDNA library, 0.1% formaldehyde crosslink after washing; high values mean tight binding
# Settings in all cases: protein: recombinant; tags: N-terminal GST; dsDNA, one strand shown
# ELK4 = molecular target: T1, ELK4 (Homo sapiens, UniProt P28324-2 1-405)
# T1 sequence: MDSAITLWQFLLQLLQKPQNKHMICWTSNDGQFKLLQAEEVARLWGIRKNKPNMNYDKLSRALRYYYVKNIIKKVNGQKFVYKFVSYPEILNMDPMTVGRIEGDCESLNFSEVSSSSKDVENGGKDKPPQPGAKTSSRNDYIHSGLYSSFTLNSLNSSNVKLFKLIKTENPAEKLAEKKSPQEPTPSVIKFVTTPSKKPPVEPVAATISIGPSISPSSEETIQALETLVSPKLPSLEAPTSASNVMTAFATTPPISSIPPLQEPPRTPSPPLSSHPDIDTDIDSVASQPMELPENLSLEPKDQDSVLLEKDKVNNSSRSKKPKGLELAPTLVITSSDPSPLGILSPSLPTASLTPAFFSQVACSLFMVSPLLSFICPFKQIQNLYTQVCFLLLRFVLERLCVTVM
# Summary of the method: (§1)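 Each value of binding signal is a hexamer's read frequency for a factor divided by the same hexamer's frequency in the tag-only sample. Barcoded, bead-captured GST fusions of human transcription factors made in yeast were pooled with that sample and incubated with 200 nmole of a random double-stranded 16-mer DNA library in Tris/NaCl/DTT/glycerol buffer at room temperature for 30 min. Washing, 0.1% formaldehyde crosslinking, proximity ligation, PCR and Illumina NextSeq500 sequencing followed.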
# ELF3 = molecular target: T2, ELF3 (Homo sapiens, UniProt P78545 1-371)
# T2 sequence: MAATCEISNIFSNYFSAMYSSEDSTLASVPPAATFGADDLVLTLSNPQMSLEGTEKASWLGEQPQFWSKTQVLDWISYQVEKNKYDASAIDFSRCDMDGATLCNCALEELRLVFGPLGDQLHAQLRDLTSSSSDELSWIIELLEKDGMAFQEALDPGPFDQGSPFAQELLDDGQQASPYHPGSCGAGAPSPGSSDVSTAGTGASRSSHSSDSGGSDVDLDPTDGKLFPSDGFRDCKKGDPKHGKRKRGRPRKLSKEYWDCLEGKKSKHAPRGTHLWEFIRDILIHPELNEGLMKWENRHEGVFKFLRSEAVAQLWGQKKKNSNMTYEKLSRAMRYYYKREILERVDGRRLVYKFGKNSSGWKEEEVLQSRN
# Summary of the method: as §1
# ELF5 = molecular target: T3, ELF5 (Homo sapiens, UniProt Q9UKW6-2 1-255)
# T3 sequence: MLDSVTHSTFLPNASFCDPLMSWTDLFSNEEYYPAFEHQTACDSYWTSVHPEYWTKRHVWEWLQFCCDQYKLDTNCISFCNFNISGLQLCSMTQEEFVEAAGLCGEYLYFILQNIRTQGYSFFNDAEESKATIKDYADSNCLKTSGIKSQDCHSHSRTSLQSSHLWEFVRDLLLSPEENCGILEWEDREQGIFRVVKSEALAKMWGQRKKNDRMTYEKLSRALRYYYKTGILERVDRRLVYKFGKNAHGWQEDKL
# Summary of the method: as §1
# ETV7 = molecular target: T4, ETV7 (Homo sapiens, UniProt Q9Y603 1-341)
# T4 sequence: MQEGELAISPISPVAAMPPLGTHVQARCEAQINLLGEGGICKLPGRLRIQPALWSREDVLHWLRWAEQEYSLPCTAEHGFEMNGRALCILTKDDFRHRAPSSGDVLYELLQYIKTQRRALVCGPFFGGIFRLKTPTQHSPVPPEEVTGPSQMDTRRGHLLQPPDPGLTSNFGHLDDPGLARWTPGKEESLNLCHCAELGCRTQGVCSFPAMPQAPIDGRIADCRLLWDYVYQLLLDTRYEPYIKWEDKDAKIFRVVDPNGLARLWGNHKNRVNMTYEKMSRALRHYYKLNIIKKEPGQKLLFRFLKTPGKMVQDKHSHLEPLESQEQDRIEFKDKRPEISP
# Summary of the method: as §1
# ETV2 = molecular target: T5, ETV2 (Homo sapiens, UniProt O00321 1-342)
# T5 sequence: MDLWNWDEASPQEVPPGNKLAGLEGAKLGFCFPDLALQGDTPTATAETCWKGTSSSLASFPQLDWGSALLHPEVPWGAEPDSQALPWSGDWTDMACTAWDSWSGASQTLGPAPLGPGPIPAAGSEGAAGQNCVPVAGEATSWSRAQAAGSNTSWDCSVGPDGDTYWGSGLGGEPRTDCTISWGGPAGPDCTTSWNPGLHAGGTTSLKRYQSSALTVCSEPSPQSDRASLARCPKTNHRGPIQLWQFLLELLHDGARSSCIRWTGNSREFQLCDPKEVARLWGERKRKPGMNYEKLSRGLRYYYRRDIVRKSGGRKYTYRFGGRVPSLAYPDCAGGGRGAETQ
# Summary of the method: as §1
# CRX = CRX (Homo sapiens, UniProt O43186 1-299)
# Summary of the method: as §1
# Chain of CRX (O43186 whole entry): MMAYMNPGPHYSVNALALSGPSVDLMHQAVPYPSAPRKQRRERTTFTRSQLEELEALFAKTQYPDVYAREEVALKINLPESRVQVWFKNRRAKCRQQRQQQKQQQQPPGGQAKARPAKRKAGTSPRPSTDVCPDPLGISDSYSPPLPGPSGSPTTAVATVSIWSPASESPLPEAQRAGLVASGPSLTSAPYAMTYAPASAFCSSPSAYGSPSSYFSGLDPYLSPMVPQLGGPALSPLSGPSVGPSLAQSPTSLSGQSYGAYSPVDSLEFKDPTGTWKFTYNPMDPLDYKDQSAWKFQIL
sequence,measurement,setting,value
GGGTTC,binding signal,ELK4,"1 fold enrichment (6-mer frequency, TF over GST control)"
same,binding signal,ELF3,"1.02 fold enrichment (6-mer frequency, TF over GST control)"
same,binding signal,ELF5,"1.1 fold enrichment (6-mer frequency, TF over GST control)"
GCCCCA,binding signal,ELK4,"1.06 fold enrichment (6-mer frequency, TF over GST control)"
TTGGTC,binding signal,ELK4,"1.15 fold enrichment (6-mer frequency, TF over GST control)"
same,binding signal,ETV7,"1.18 fold enrichment (6-mer frequency, TF over GST control)"
same,binding signal,ELF5,"1.04 fold enrichment (6-mer frequency, TF over GST control)"
GTCTAC,binding signal,ELK4,"1 fold enrichment (6-mer frequency, TF over GST control)"
same,binding signal,ELF5,"1.08 fold enrichment (6-mer frequency, TF over GST control)"
TGCCAA,binding signal,ELK4,"1.06 fold enrichment (6-mer frequency, TF over GST control)"
same,binding signal,ELF3,"1.17 fold enrichment (6-mer frequency, TF over GST control)"
same,binding signal,ETV7,"1.01 fold enrichment (6-mer frequency, TF over GST control)"
same,binding signal,ELF5,"1.1 fold enrichment (6-mer frequency, TF over GST control)"
ATGCCG,binding signal,ELK4,"1.15 fold enrichment (6-mer frequency, TF over GST control)"
same,binding signal,ELF5,"1.13 fold enrichment (6-mer frequency, TF over GST control)"
CCCCGT,binding signal,ETV2,"1.1 fold enrichment (6-mer frequency, TF over GST control)"
same,binding signal,ELF3,"1.26 fold enrichment (6-mer frequency, TF over GST control)"
same,binding signal,ELF5,"1.06 fold enrichment (6-mer frequency, TF over GST control)"
AGTGTC,binding signal,ETV2,"1.02 fold enrichment (6-mer frequency, TF over GST control)"
same,binding signal,ELF3,"1.11 fold enrichment (6-mer frequency, TF over GST control)"
same,binding signal,ETV7,"1.16 fold enrichment (6-mer frequency, TF over GST control)"
same,binding signal,ELF5,"1.15 fold enrichment (6-mer frequency, TF over GST control)"
AAACCG,binding signal,ETV2,"1.03 fold enrichment (6-mer frequency, TF over GST control)"
same,binding signal,ELF3,"1.07 fold enrichment (6-mer frequency, TF over GST control)"
same,binding signal,ETV7,"1.04 fold enrichment (6-mer frequency, TF over GST control)"
same,binding signal,ELF5,"1.02 fold enrichment (6-mer frequency, TF over GST control)"
GGTCCT,binding signal,ELK4,"1.05 fold enrichment (6-mer frequency, TF over GST control)"
same,binding signal,ETV2,"1.13 fold enrichment (6-mer frequency, TF over GST control)"
same,binding signal,ETV7,"1.09 fold enrichment (6-mer frequency, TF over GST control)"
CGGAAC,binding signal,ETV2,"1.14 fold enrichment (6-mer frequency, TF over GST control)"
same,binding signal,ELF3,"1.11 fold enrichment (6-mer frequency, TF over GST control)"
same,binding signal,ELF5,"1.3 fold enrichment (6-mer frequency, TF over GST control)"
CAGCTA,binding signal,ELK4,"1.16 fold enrichment (6-mer frequency, TF over GST control)"
same,binding signal,ELF3,"1.1 fold enrichment (6-mer frequency, TF over GST control)"
same,binding signal,CRX,"1.05 fold enrichment (6-mer frequency, TF over GST control)"
same,binding signal,ETV7,"1.13 fold enrichment (6-mer frequency, TF over GST control)"
TGTGGT,binding signal,ELK4,"1.03 fold enrichment (6-mer frequency, TF over GST control)"
same,binding signal,ETV2,"1.07 fold enrichment (6-mer frequency, TF over GST control)"
same,binding signal,ELF3,"1.2 fold enrichment (6-mer frequency, TF over GST control)"
same,binding signal,ETV7,"1.11 fold enrichment (6-mer frequency, TF over GST control)"
same,binding signal,ELF5,"1.03 fold enrichment (6-mer frequency, TF over GST control)"
ATAAGG,binding signal,ETV2,"1.02 fold enrichment (6-mer frequency, TF over GST control)"
same,binding signal,ELF3,"1.1 fold enrichment (6-mer frequency, TF over GST control)"
same,binding signal,CRX,"1.28 fold enrichment (6-mer frequency, TF over GST control)"
same,binding signal,ELF5,"1.25 fold enrichment (6-mer frequency, TF over GST control)"
CGTCGC,binding signal,ETV2,"1.2 fold enrichment (6-mer frequency, TF over GST control)"
same,binding signal,ELF3,"1.1 fold enrichment (6-mer frequency, TF over GST control)"
same,binding signal,ETV7,"1.23 fold enrichment (6-mer frequency, TF over GST control)"
same,binding signal,ELF5,"1.19 fold enrichment (6-mer frequency, TF over GST control)"
ACGATG,binding signal,ETV2,"1.14 fold enrichment (6-mer frequency, TF over GST control)"
same,binding signal,ELF3,"1.17 fold enrichment (6-mer frequency, TF over GST control)"
same,binding signal,ETV7,"1.2 fold enrichment (6-mer frequency, TF over GST control)"
same,binding signal,ELF5,"1.01 fold enrichment (6-mer frequency, TF over GST control)"
CTGCGG,binding signal,ETV2,"1.25 fold enrichment (6-mer frequency, TF over GST control)"
same,binding signal,ELF3,"1.2 fold enrichment (6-mer frequency, TF over GST control)"
same,binding signal,ETV7,"1.18 fold enrichment (6-mer frequency, TF over GST control)"
same,binding signal,ELF5,"1.06 fold enrichment (6-mer frequency, TF over GST control)"
CGCTAT,binding signal,ELK4,"1.07 fold enrichment (6-mer frequency, TF over GST control)"
same,binding signal,ETV2,"1.15 fold enrichment (6-mer frequency, TF over GST control)"
same,binding signal,ELF3,"1.01 fold enrichment (6-mer frequency, TF over GST control)"
same,binding signal,ETV7,"1.25 fold enrichment (6-mer frequency, TF over GST control)"
same,binding signal,ELF5,"1.16 fold enrichment (6-mer frequency, TF over GST control)"
GTACGC,binding signal,ELF3,"1.17 fold enrichment (6-mer frequency, TF over GST control)"
same,binding signal,ETV7,"1.09 fold enrichment (6-mer frequency, TF over GST control)"
same,binding signal,ELF5,"1.06 fold enrichment (6-mer frequency, TF over GST control)"
AACTGA,binding signal,ETV2,"1.07 fold enrichment (6-mer frequency, TF over GST control)"
same,binding signal,ELF3,"1.12 fold enrichment (6-mer frequency, TF over GST control)"
same,binding signal,ETV7,"1.05 fold enrichment (6-mer frequency, TF over GST control)"
same,binding signal,ELF5,"1.01 fold enrichment (6-mer frequency, TF over GST control)"
CACGGA,binding signal,ELK4,"1.05 fold enrichment (6-mer frequency, TF over GST control)"
same,binding signal,ELF3,"1.09 fold enrichment (6-mer frequency, TF over GST control)"
same,binding signal,ELF5,"1.29 fold enrichment (6-mer frequency, TF over GST control)"
TGTGGC,binding signal,ELK4,"1.16 fold enrichment (6-mer frequency, TF over GST control)"
same,binding signal,ETV2,"1.23 fold enrichment (6-mer frequency, TF over GST control)"
same,binding signal,ELF3,"1.02 fold enrichment (6-mer frequency, TF over GST control)"
same,binding signal,ETV7,"1.01 fold enrichment (6-mer frequency, TF over GST control)"
TCGCTG,binding signal,ELK4,"1.15 fold enrichment (6-mer frequency, TF over GST control)"
same,binding signal,ELF3,"1.12 fold enrichment (6-mer frequency, TF over GST control)"
same,binding signal,ETV7,"1.06 fold enrichment (6-mer frequency, TF over GST control)"
AGCTGT,binding signal,ELK4,"1.04 fold enrichment (6-mer frequency, TF over GST control)"
same,binding signal,ETV2,"1.07 fold enrichment (6-mer frequency, TF over GST control)"
same,binding signal,CRX,"1.02 fold enrichment (6-mer frequency, TF over GST control)"
TAACCG,binding signal,ETV2,"1.2 fold enrichment (6-mer frequency, TF over GST control)"
same,binding signal,ELF3,"1.04 fold enrichment (6-mer frequency, TF over GST control)"
same,binding signal,CRX,"1.1 fold enrichment (6-mer frequency, TF over GST control)"
same,binding signal,ETV7,"1.02 fold enrichment (6-mer frequency, TF over GST control)"
same,binding signal,ELF5,"1.05 fold enrichment (6-mer frequency, TF over GST control)"
TGCGGC,binding signal,ELF3,"1.33 fold enrichment (6-mer frequency, TF over GST control)"
same,binding signal,ETV7,"1.07 fold enrichment (6-mer frequency, TF over GST control)"
TACGGT,binding signal,ELK4,"1.02 fold enrichment (6-mer frequency, TF over GST control)"
same,binding signal,ETV2,"1.07 fold enrichment (6-mer frequency, TF over GST control)"
same,binding signal,ELF3,"1.11 fold enrichment (6-mer frequency, TF over GST control)"
same,binding signal,CRX,"1.03 fold enrichment (6-mer frequency, TF over GST control)"
same,binding signal,ETV7,"1.08 fold enrichment (6-mer frequency, TF over GST control)"
same,binding signal,ELF5,"1.04 fold enrichment (6-mer frequency, TF over GST control)"
CGATGT,binding signal,ETV2,"1.07 fold enrichment (6-mer frequency, TF over GST control)"
same,binding signal,ELF3,"1.11 fold enrichment (6-mer frequency, TF over GST control)"
same,binding signal,ETV7,"1.14 fold enrichment (6-mer frequency, TF over GST control)"
GCCGCC,binding signal,ELF3,"1.08 fold enrichment (6-mer frequency, TF over GST control)"
same,binding signal,ETV7,"1.03 fold enrichment (6-mer frequency, TF over GST control)"
same,binding signal,ELF5,"1.01 fold enrichment (6-mer frequency, TF over GST control)"
